Test [1] concerns Wnt5a (protein binding on small-molecule microarray). Nature of the test: small molecules binding Wnt5a protein – biophysical, small-molecule microarray, 635/667 nm fluorescence, primary screen (AID 1142).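 Further: fluorescence read at 667 nm with signal to noise per printed feature.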 The following applies: 635 nm fluorescence, higher = more signal.
The nature of test [2]: ATP-based viability of Huh7 replicon cells – cell-based, CellTiter-Glo luminescence, basal, 48 h, cytotoxicity control for HCV replication inhibitor project, primary screen (AID 1143).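 Further: Huh7 hepatoma cells carrying a hepatitis C replication reporter with no stimulus; test concentration not given here.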 The following applies: higher = more signal, called active from +8 up or from −8 down. (In antiviral work, replicon cells carry a viral genome segment that copies itself.)
Test [3] is described as follows: Pseudomonas biofilm growth suppression – PAO1 strain, BacTiter-Glo luminescence, LB-PBS, primary screen (AID 1144). The following applies: P. aeruginosa PAO1 biofilm, 12 h, higher = more signal.
Test [4] can be described thus: basal CRE-LacZ reporter activity in PC12 – cell-based, unstimulated, primary screen (AID 1145). The following applies: no forskolin, luminescence, 4.5 h, higher = more signal, called active from +8 up or from −8 down.
Test [5] is described as follows: forskolin-driven CRE-LacZ activity in PC12 – cell-based, CRE-LacZ reporter, forskolin-stimulated, primary screen (AID 1146).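 Further: PC12 cells with 6xCRE LacZ reporter stimulated by forskolin 10 µM; beta-galactosidase reporter signal reflecting CREB driven transcription.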 The following applies: luminescence, 4.5 h, higher = more signal, called active from +8 up or from −8 down.
The target of test [6] is Streptavidin (Streptomyces avidinii) (UniProt P22629). Nature of the test: compounds binding control protein streptavidin – biophysical, small-molecule microarray, 635/667 nm fluorescence, artefact control for SMM compound annotation, primary screen (AID 1147).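 Further: signal reflects streptavidin binding to arrayed compounds as a control protein.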 To be noted: higher = more signal.
Test [7] in a line: probe aInhba binding on compound microarray – biochemical, small-molecule microarray, 635/667 nm fluorescence, primary screen (AID 1148).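 Further: score merges 667nm spot fluorescence with signal-to-noise for antibody binding to printed compounds.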 To be noted: higher = more signal.
The target in test [8] is Torsin-1A (Homo sapiens) (UniProt O14656). The test is described as follows: TOR1A wild-type binding on microarray – cell lysate, small-molecule microarray, lysate, 635/667 nm, primary screen (AID 1149). To be noted: COS7 hTOR1A-WT lysate, 635 nm fluorescence, higher = more signal.
Test [9] has the same target. Nature of the test: torsin A mutant lysate binding on microarrays – cell lysate, small-molecule microarray, COS7 lysate, 635/667 nm fluorescence, primary screen (AID 1150).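 Further: score pools 667 nm emission and signal to noise measuring lysate protein binding.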 To be noted: COS7 hTOR1A mutant lysate, 635 nm fluorescence, higher = more signal.
For test [10], the system named is Sonic hedgehog protein (Shh). Nature of the test: Sonic hedgehog microarray binding compounds – biochemical, small-molecule microarray, 635/667 nm fluorescence, primary screen (AID 1151).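 Further: Shh protein binding to compounds spotted on small-molecule microarray slides; score combines spot fluorescence intensity with signal-to-noise across triplicate slides.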 To be noted: 635 nm fluorescence, higher = more signal.

The record followed here is PubChem BioAssay.

Active and inactive are the calls of the source. Unless noted, how the calls were made is not given here.

Streptavidin (Streptomyces avidinii), sequence (P22629 whole entry, looked up): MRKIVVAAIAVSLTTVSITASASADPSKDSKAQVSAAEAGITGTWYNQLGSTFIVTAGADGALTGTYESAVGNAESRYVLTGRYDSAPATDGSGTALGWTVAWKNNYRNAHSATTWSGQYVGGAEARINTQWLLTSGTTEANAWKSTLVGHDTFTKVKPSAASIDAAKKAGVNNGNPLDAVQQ
Torsin-1A (Homo sapiens), sequence (O14656 whole entry, looked up): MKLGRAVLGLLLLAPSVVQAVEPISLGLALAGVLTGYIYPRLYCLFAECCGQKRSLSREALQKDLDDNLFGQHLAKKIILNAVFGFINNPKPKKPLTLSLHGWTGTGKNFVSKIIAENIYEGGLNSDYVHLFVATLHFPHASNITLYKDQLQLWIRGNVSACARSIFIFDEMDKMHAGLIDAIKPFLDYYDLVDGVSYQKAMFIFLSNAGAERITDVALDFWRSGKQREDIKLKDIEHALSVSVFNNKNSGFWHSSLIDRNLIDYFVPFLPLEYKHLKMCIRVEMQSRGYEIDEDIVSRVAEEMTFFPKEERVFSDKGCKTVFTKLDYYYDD

Take `COC(=O)C(CC#Cc1ccc2c(c1)[C@]1(C(=O)N2)[C@H](c2ccccc2OCCO)N2[C@H](c3ccccc3)[C@H](c3ccccc3)OC(=O)[C@H]2[C@@H]1C(=O)NC[C@H](O)c1ccccc1)C(=O)OC`: the composite z-score is 0.572 in [1]; 0.0979 in test [6]; -0.199 in test [7]; 0.951 in test [8]; 0.68 in test [9]; 1.22 in test [10]. Also, the z-score in test [2] is -3.75 (inactive); in [3], -1.26 (inactive); in test [4], -0.168 (inactive); in [5], 0.717 (inactive).

For the molecule `O=C1OCC=C[C@H]2OC34C=CCN(Cc5ccccc5)C(=O)[C@H]3N(CCCCCCO)C(=O)[C@@H]4[C@@H]12` (stereo not given in full), the composite z-score in [1] is -0.495; in [6] it was -0.447; in [7], -0.238; in [8] it was 1.6; in test [9], 1.29; in test [10], -0.289. The z-score in test [2] was -0.203 (inactive); in test [3], -0.955 (inactive); in test [4], -1.18 (inactive); in [5] it was -0.185 (inactive).

As to `O=C1C[C@@](C(=O)NCCN2CCOCC2)(c2ccc([N+](=O)[O-])cc2)[C@@H](c2ccc(CO)cc2I)N1C1CCCCC1`, the composite z-score in test [1] was 0.642; in [6], -0.0491; in [7] it was -0.0468; in [8], -0.308; in test [9], 0.896; in test [10], 1.92. Further, the z-score in [2] was -4.95 (inactive); in [3] it was -1.36 (inactive); in [4], 0.0279 (inactive); in test [5], -1.11 (inactive).

Consider `NC(=O)NCC#Cc1ccc2c(c1)[C@]1(C(=O)N2)[C@H](C(=O)NC[C@H](O)c2ccccc2)[C@H]2C(=O)O[C@H](c3ccccc3)[C@H](c3ccccc3)N2[C@@H]1c1ccc(OCCO)cc1`, for which the composite z-score in [1] is 0.496; in test [6], 0.661; in [7], 0.185; in test [8] it was -0.0075; in test [9], -0.002; in [10] it was 0.728. Besides, the z-score in [2] is 0.546 (inactive); in [3], -0.223 (inactive); in test [4] it was -0.698 (inactive); in [5], -0.535 (inactive).

Take `NC(=O)N1C(=O)C2C(C1=O)C1C=C(CCCO)C2C(c2cccs2)N1Cc1cccc(OC(F)(F)F)c1` (stereo not given): the composite z-score in test [1] is -0.0995; in test [6] it was 0.035; in test [7], -0.114; in test [8], 0.726; in test [9] it was 0.981; in test [10], 1.4. Further, the z-score is -2.32 (inactive) in test [2], 0.818 (inactive) in test [3], 0.0704 (inactive) in [4] and -0.461 (inactive) in test [5].

For `COCCOC(=O)N1C(=O)[C@@]2(c3cc(C#CC4(O)CCCCCC4)ccc31)[C@H](c1ccc(O)cc1)N1[C@H](c3ccccc3)[C@H](c3ccccc3)OC(=O)[C@H]1[C@@H]2C(=O)NC[C@H](O)c1ccccc1`, the composite z-score in test [1] was 0.677; in test [6], 0.383; in test [7], -0.125; in [8], 0.116; in [9], 1.09; in [10] it was 1.21. The z-score is -1.48 (inactive) in [2], -0.277 (inactive) in test [3], 0.712 (inactive) in test [4] and -0.61 (inactive) in test [5].

For the molecule `[N-]=[N+]=NCc1ccccc1[C@H]1OC(c2ccc(OCCCO)cc2)=N[C@@]1(CCS(=O)(=O)c1ccccc1)C(=O)N1CCCCC1`, the composite z-score in test [1] was 0.526; in test [6], 1.72; in test [7], 0.211; in test [8] it was 0.827; in test [9] it was 1.28; in test [10], 0.155. Besides, the z-score was -1.56 (inactive) in test [2], -0.705 (inactive) in test [3], 0.0219 (inactive) in [4] and -0.709 (inactive) in test [5].

As for `CN(C)C(=O)[C@@]1(CCS(=O)(=O)c2ccccc2)N=C(c2ccc(OCCCO)cc2)O[C@H]1c1ccccc1`, the composite z-score in test [1] is 0.543; in test [6] it was 0.926; in test [7] it was 0.0155; in test [8], 1.05; in test [9], 0.548; in test [10], -1.01. In addition, the z-score in test [2] was -3.07 (inactive); in test [3], 1.02 (inactive); in [4] it was 0.652 (inactive); in test [5], -0.481 (inactive).

Regarding `CC(C)(C)OC(=O)CC[C@]1(C(=O)NCC(O)CO)N=C(c2ccc(OCCCO)cc2)O[C@H]1c1ccccc1` (stereo not given in full), the composite z-score in test [1] is 0.167; in [6] it was 0.291; in test [7], 0.0391; in test [8] it was 0.709; in test [9] it was 1.6; in [10] it was -1.56. Further, the z-score is -4.48 (inactive) in test [2], -1.56 (inactive) in [3], -0.356 (inactive) in [4] and -0.729 (inactive) in [5].

Take `CCCCCCc1nc(C2CC2)cc2c1[Si](C(C)C)(C(C)C)O[C@H]2c1ccccc1`: the composite z-score was -0.0368 in test [1]; 0.147 in test [6]; 0.0319 in [7]; 0.338 in test [8]; 0.378 in test [9]; 1.59 in test [10]. The z-score in test [2] is 0.086 (inactive); in [3], -0.0699 (inactive); in test [4], 0.134 (inactive); in test [5], 0.128 (inactive).

In the case of `COCCOC(=O)N1C(=O)[C@@]2(c3cc(C#CC4=CCCCC4)ccc31)[C@H](c1ccc(OCCO)cc1)N1[C@H](c3ccccc3)[C@H](c3ccccc3)OC(=O)[C@H]1[C@@H]2C(=O)N1CCN(c2ncccn2)CC1`, the composite z-score stood at 0.323 in test [1]; 0.0363 in [6]; 0.0649 in test [7]; 0.767 in test [8]; 0.501 in test [9]; 0.772 in [10]. For the same molecule, the z-score in test [2] was -1.24 (inactive); in [3], 1.04 (inactive); in [4] it was 0.212 (inactive); in test [5] it was -0.674 (inactive).

Regarding `CO[C@H]1O[C@H](CO)[C@@H](OC(=O)Nc2ccccc2-c2ccccc2)[C@H](OC(=O)Nc2ccc3c(c2)OCO3)[C@H]1OC(=O)Nc1ccc2c(c1)OCO2`, the composite z-score in [1] is 0.35; in [6], 0.144; in test [7], 0.271; in test [8], 0.5; in test [9], 0.723; in test [10] it was 1.42. The z-score is -1.48 (inactive) in [2], -0.158 (inactive) in [3], 0.792 (inactive) in [4] and -0.97 (inactive) in test [5].

For `CC(C)C(=C=CC[C@H](O)c1ccc(OCCO)cc1)C[C@H](O)c1ccccn1`, the composite z-score was 0.149 in test [1]; -0.573 in test [6]; -0.0986 in [7]; 0.743 in test [8]; 0.995 in test [9]; 0.823 in test [10]. Also, the z-score in test [2] was -1.8 (inactive); in [3] it was -0.576 (inactive); in test [4], 5.48 (inactive); in test [5], -1.06 (inactive).

On to `COCCOC(=O)N1C(=O)[C@@]2(c3cc(C#CCCO)ccc31)[C@H](C(=O)Nc1nc3ccccc3s1)[C@H]1C(=O)O[C@H](c3ccccc3)[C@H](c3ccccc3)N1[C@@H]2c1ccccc1OCCO`, for which the composite z-score worked out at 0.585 in [1]; 0.968 in [6]; 0.949 in [7]; 0.759 in [8]; 1.12 in [9]; 0.881 in test [10]. Also, the z-score was -1.41 (inactive) in [2], 0.235 (inactive) in [3], -0.0526 (inactive) in test [4] and 0.595 (inactive) in [5].
